Experiment [1] is described as follows: Primary qHTS for inhibitors of nuclear receptor binding SET domain protein 2 (NSD2) in an RCH-ACV wild type WT cells (2C) (AID 1645877). Also: nearly all actives have a fitted effect of over 70% in size. Also: potency is read from the fitted curve at half-maximal effect. As to activity change, negative = cell killing: % is scaled to controls: 0 for no effect and ±100 for the full control effect.
Experiment [2] concerns the target Glutathione peroxidase 1 (Homo sapiens) (UniProt P07203). The experiment can be described thus: Primary qHTS Assay for Inhibitors of Recombinant Selenoprotein Glutathione Peroxidase 1 (GPX1) (AID 1845191). Also: nearly all actives have a fitted effect of over 65% in size. As to activity, negative = inhibition: % is scaled to controls: 0 for no effect and ±100 for the full control effect. In short, it runs like this: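 GR-coupled readout: NADPH consumption tracked by fluorescence, ex 340/em 450 nm, at t=0 and after 15 min at RT. Final mix 10 nM GPX1, 1 mM GSH, 0.5 mM CHP, 0.5 mM NADPH, 100 nM GR, 0.01% BSA, following 30 min enzyme–compound preincubation.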

Experiment [3] has as its target Phospholipid hydroperoxide glutathione peroxidase GPX4 (Homo sapiens) (UniProt P36969). In words: Primary qHTS Assay for Inhibitors of Recombinant Selenoprotein Glutathione Peroxidase 4 (GPX4) (AID 1845192). Also: nearly all actives have a fitted effect of over 65% in size. As to activity change, negative = inhibition: series mostly up to about 50 µM; % is scaled to controls: 0 for no effect and ±100 for the full control effect. In a few lines: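 Steps: GPX4 plus compound, 30 min RT; add GR/GSH/NADPH master mix; start with cumene hydroperoxide; read 340/450 nm fluorescence at 0 and 15 min. Finals were 200 nM GPX4, 1 mM GSH, 0.5 mM CHP, 0.5 mM NADPH, 100 nM GR.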

Experiment [4] concerns the target Luciferin 4-monooxygenase (Photinus pyralis) (UniProt P08659). In words: Primary firefly luciferase (FLuc) qHTS assay for identification of artifact compounds. (AID 1845220). Also: nearly all actives have a fitted effect of over 60% in size.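 As to activity change, negative = inhibition: series mostly up to about 54 µM; plate controls were DMSO vehicle for no effect and no enzyme for full effect.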 In a few lines:
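Enzymatic FLuc inhibition assay: compounds pre-exposed to luciferin/ATP (10 uM each) for 15 min, then purified P. pyralis enzyme at 10 nM added. Read-out: luminescence at 5 min.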

A short description of experiment [5]: Primary fluorescence-based thiol-reactive (MSTI) qHTS assay for identification of artifact compounds. (AID 1845221). Also: nearly all actives have a fitted effect of over 65% in size. Also: potency is read from the fitted curve at half-maximal effect.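 As to activity change, negative = thiol reactive: series mostly up to about 54 µM; thiol-reactive compounds lower the probe fluorescence signal.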 In short, it runs like this: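 Curve-fitted percent inhibition (4-parameter Hill) derived from fluorescence, Ex 525/Em 598 nm, scaled with Acetyl-MSTI and MSTI; 1 h incubation at room temperature.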
Experiment [6] has as its system Nanoluciferase (engineered Oplophorus gracilirostris luciferase). In words: Primary Nanoluciferase (NLuc) qHTS assay for identification of artifact compounds. (AID 1845222).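 Also: NLuc secreted into diluted conditioned medium of S16 cells; series mostly up to about 54 µM; 0% = DMSO and -100% = no enzyme.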 In short, it runs like this: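 S16 cell supernatant NLuc, 1:55; cpds qHTS; 15 min RT dark; Nano-Glo substrate 1:100, 5 min; luminescence; Hill fit of % inhibition.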
Experiment [7] in a line: Primary redox qHTS assay for identification of artifact compounds. (AID 1845223).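 Also: 0% = DMSO and 100% = reference compound.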 In short, it runs like this: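 Redox-cycling detection via DTT (250 uM final) oxidation coupled to Amplex Red (25 uM)/HRP (250 mU/mL) in HBSS. 15 min preincubation plus 30 min after DTT, room temperature. Ex/Em 525/598 nm; 4-parameter Hill fit against DMSO and 10 uM DA3003.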

Unmarked numbers belong to inactive results. Inconclusive results are not listed. Calls of active or inactive are those of the source. Calls follow the shape of the dose curve; as a rule, active = well fitted curve in the direction sought with a large enough effect; inconclusive = small, poorly fitted or top-dose-only effect, or another doubt; inactive = no such curve, though single readings can be large; an effect the other way counts as inactive or inconclusive.

Sequence of Phospholipid hydroperoxide glutathione peroxidase GPX4 (Homo sapiens) (P36969 whole entry, looked up): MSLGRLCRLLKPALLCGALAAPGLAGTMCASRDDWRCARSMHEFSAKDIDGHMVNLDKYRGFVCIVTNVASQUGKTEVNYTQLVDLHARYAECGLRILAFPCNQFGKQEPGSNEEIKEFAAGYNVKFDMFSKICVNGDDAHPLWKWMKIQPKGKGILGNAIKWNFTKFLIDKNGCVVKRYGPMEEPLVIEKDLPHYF
Sequence of Glutathione peroxidase 1 (Homo sapiens) (P07203 whole entry, looked up): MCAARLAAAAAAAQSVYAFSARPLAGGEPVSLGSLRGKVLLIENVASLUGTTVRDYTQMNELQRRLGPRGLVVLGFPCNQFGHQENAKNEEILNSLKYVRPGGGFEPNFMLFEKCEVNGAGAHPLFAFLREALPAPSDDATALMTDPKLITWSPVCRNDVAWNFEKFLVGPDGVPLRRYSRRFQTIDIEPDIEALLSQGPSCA

For the molecule `CC1(C)CC2=C3C=CC4C5(C)CCC(O)C(C)(C)C5CCC4(C)C3(C)CCC2(C)C(O)C1` (stereo not drawn), the Potency result in experiment [1], in experiment [2], in experiment [3], in experiment [4], in experiment [6] and in experiment [7] was “inactive” in each case. Moreover, the Potency in experiment [5] was 11.6 µM (active).

`Clc1cc2c(NC3CCCC3)nnc(-c3ccncc3)c2cc1Cl`: the Potency entry in experiment [1], in experiment [2], in experiment [3], in experiment [4], in experiment [5] and in experiment [6] was “inactive” each time. In addition, in experiment [7], the Potency entry is “inactive”.

For `COc1cc2ncnc(Nc3cccc(O)c3)c2cc1OC`, the Potency in experiment [1] is 3.25 µM (active). The Potency entry in experiment [2], in experiment [3], in experiment [4], in experiment [5], in experiment [6] and in experiment [7] was “inactive” throughout.

Take `CC1(C)CC[C@]2(C(=O)O[C@@H]3O[C@H](CO)[C@@H](O)[C@H](O)[C@H]3O)CC[C@]3(C)C(=CCC4[C@@]5(C)C[C@@H](O)[C@H](O)[C@](C)(C(=O)O)C5CC[C@]43C)C2C1O` (stereo partly drawn): the Potency entry in experiment [1], in experiment [2], in experiment [3], in experiment [4], in experiment [5] and in experiment [6] was “inactive” in each case. In addition, the Potency result in experiment [7] is “inactive”.

With `Cc1cccc(S(=O)(=O)N2CCC[C@@H]2CCN2CCC(C)CC2)c1`, the Potency result in experiment [1], in experiment [2], in experiment [3], in experiment [4], in experiment [5] and in experiment [6] was “inactive” in each case. For the same molecule, the Potency result in experiment [7] was “inactive”.

Consider `CC1CC(O)C2(OC1=O)OC1C(O)C3C4CCC5CC(OC6OC(CO)C(O)C(O)C6OC6OC(C)C(O)C(O)C6O)CCC5(C)C4CCC3(C)C1C2C` (stereo not drawn), for which the Potency result in experiment [1], in experiment [2], in experiment [3], in experiment [4], in experiment [5] and in experiment [6] was “inactive” each time. The Potency result in experiment [7] was “inactive”.

Regarding `Cc1ccc(C)c(OCCn2cc(C(=O)O)c3ccccc32)c1`, the Potency result in experiment [1], in experiment [2], in experiment [3], in experiment [4], in experiment [5] and in experiment [6] was “inactive” throughout. In experiment [7], the Potency entry is “inactive”.

Regarding `Cc1[nH]c2ccccc2c1C1=C(NCCc2ccc(F)cc2)C(=O)N(C)C1=O`, the Potency is 8.17 µM (active) in experiment [1] and 1.5 µM (active) in experiment [5]. In addition, the Potency entry in experiment [2], in experiment [3], in experiment [4], in experiment [6] and in experiment [7] was “inactive” each time.

With `CC1=CC(=O)CC(C)(C)C1/C=C/C(C)O[C@@H]1O[C@H](CO)[C@@H](O)[C@H](O)[C@H]1O[C@@H]1OC[C@](O)(CO)[C@H]1O` (stereo partly drawn), the Potency result in experiment [1], in experiment [2], in experiment [3], in experiment [4], in experiment [5] and in experiment [6] was “inactive” each time. For the same molecule, the Potency result in experiment [7] was “inactive”.

As to `C=CC1(C)C=C2CCC3C(C)(C)C(O[C@@H]4O[C@@H](CO)[C@H](O)[C@H]4O)CCC3(C)C2CC1O[C@@H]1O[C@H](C)[C@H](O)[C@H](O)[C@H]1O` (stereo partly drawn), the Potency result in experiment [1], in experiment [2], in experiment [3], in experiment [4], in experiment [5] and in experiment [6] was “inactive” throughout. Moreover, the Potency result in experiment [7] was “inactive”.

As to `CC(=O)C12OC(C)(C)OC1CC1C3CCC4=CC(=O)C=CC4(C)C3(F)C(O)CC12C` (stereo not drawn), the Potency in experiment [1] is 0.0065 µM (active). The Potency result in experiment [2], in experiment [3], in experiment [4], in experiment [5], in experiment [6] and in experiment [7] was “inactive” in each case.

For `CCC[C@@H]1O[C@@H]2C[C@H]3[C@@H]4CCC5=CC(=O)C=C[C@]5(C)[C@H]4[C@@H](O)C[C@]3(C)[C@]2(C(=O)CO)O1`, the Potency in experiment [1] was 0.0058 µM (active). The Potency entry in experiment [2], in experiment [3], in experiment [4], in experiment [5], in experiment [6] and in experiment [7] was “inactive” each time.

As for `C[C@@H]1O[C@@H](O[C@@H]2CO[C@@H](O[C@H]3CC[C@@]4(C)C(CC[C@]5(C)C4CC=C4[C@@H]6CC(C)(C)CC[C@]6(C(=O)O[C@@H]6O[C@H](CO)[C@@H](O)[C@H](O)[C@H]6O)CC[C@]45C)[C@]3(C)CO)[C@H](O)[C@H]2O[C@@H]2O[C@H](CO)[C@@H](O)[C@H](O)[C@H]2O)[C@H](O)[C@H](O)[C@H]1O` (stereo partly drawn), the activity change, negative = cell killing in experiment [1] is -18.1% [at 9.23 µM]. Besides, the Potency entry in experiment [2] and in experiment [3] was “inactive” throughout. The outcome in experiment [4] was “inactive [at 11.6 µM]”. Besides, the activity change, negative = thiol reactive in experiment [5] is 216% [at 11.5 µM]. In experiment [6], the activity, negative = inhibition was -0.413% [at 11.6 µM]. Further, the redox activity (% of DA3003) in experiment [7] is 7.97% [at 11.5 µM].

For the molecule `CC(=O)c1ccc(O[C@@H]2O[C@H](CO)[C@@H](O)[C@H](O)[C@H]2O)cc1`, the Potency result in experiment [1], in experiment [2], in experiment [3], in experiment [4], in experiment [5] and in experiment [6] was “inactive” in each case. Moreover, the Potency entry in experiment [7] was “inactive”.

For the molecule `C[C@@H]([C@@H](O)c1ccc(O)cc1)N1CCC(O)(c2ccccc2)CC1`, the Potency entry in experiment [1], in experiment [2], in experiment [3], in experiment [4], in experiment [5] and in experiment [6] was “inactive” throughout. For the same molecule, the Potency entry in experiment [7] was “inactive”.

In the case of `C[C@@H]1O[C@@H](OC[C@H]2O[C@@H](OC(CCCCc3ccc(O)cc3)CCc3ccc(O)cc3)[C@H](O)[C@@H](O)[C@@H]2O)[C@H](O)[C@H](O)[C@H]1O` (stereo partly drawn), the Potency result in experiment [1], in experiment [2], in experiment [3], in experiment [4], in experiment [6] and in experiment [7] was “inactive” each time. Besides, in experiment [5], the Potency is 7.93 µM (active).

Regarding `O=C(Nc1ccc(-c2ccncc2)cc1)N[C@H](CO)c1ccccc1`, the Potency in experiment [1] was 23 µM (active). Further, the Potency result in experiment [2], in experiment [3], in experiment [4], in experiment [5], in experiment [6] and in experiment [7] was “inactive” throughout.

On to `CC(=O)C1=C(C)N(c2cccc(C(F)(F)F)c2)C(=O)N[C@H]1c1ccc(C#N)nc1`, for which, in experiment [1], the activity change, negative = cell killing was -17.1% [at 9.23 µM]. Moreover, the Potency entry in experiment [2] and in experiment [3] was “inactive” each time. Further, the activity change, negative = inhibition in experiment [4] was -8.43% [at 11.6 µM]. The activity change, negative = thiol reactive in experiment [5] was 33.4% [at 11.5 µM]. In addition, the activity, negative = inhibition in experiment [6] was -1.73% [at 11.6 µM]. Moreover, in experiment [7], the redox activity (% of DA3003) was -3.41% [at 11.5 µM].

For the molecule `O=C(O)C(O[C@@H]1O[C@H](CO[C@@H]2O[C@H](CO)[C@@H](O)[C@H](O)[C@H]2O)[C@@H](O)[C@H](O)[C@H]1O)c1ccccc1` (stereo partly drawn), the Potency entry in experiment [1], in experiment [2], in experiment [3], in experiment [4], in experiment [5] and in experiment [6] was “inactive” throughout. The Potency entry in experiment [7] was “inactive”.

These data come from PubChem BioAssay (NCATS).
